The text below walks through data of PubChem BioAssay.

Experiment [1] in a line: Wnt pathway potentiators raising nuclear beta-catenin – imaging, WNT3A-conditioned medium, mouse C2C12, NPC library, primary screen (AID 1117326). Also: reference of the scale not given here. The note with it: stronger effect = higher value.
The nature of experiment [2]: stimulators of insulin release from INS-1E, primary screen, cell-based, 5 mM glucose, NPC library (AID 1117329;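 active = compound raises insulin release from rat beta cells at 5 mM glucose, no numeric limit stated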; also: reference of the scale not given here). The note with it: rat INS-1E insulin secretion, at 10 µM, stronger effect = higher value.
The nature of experiment [3]: growth inhibition of GSK3B-pretreated HCT116 cells – cell-based, CellTiter-Glo, 0.2 to 20 µM (AID 1117336;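 active = compounds lowering colon cancer cell viability after pretreatment blocking the GSK3B kinase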). The note with it: HCT116 viability after GSK3B inhibitor, at 20 µM, stronger effect = higher value. On the technique in general: ATP-based viability assays read luminescence as a measure of living cells.
Experiment [4] can be described thus: inhibition of endothelial tube formation, primary screen, imaging, VEGF stimulated, CD31 staining, tube area, NPC library (AID 1117340;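 active = compound that reduces growth-factor-driven endothelial tube area in a mixed cell culture, no cutoff stated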). The conditions noted are these: VEGF-stimulated ADSC/ECFC co-culture, at 10 µM, stronger effect = higher value.
Experiment [5] can be described thus: GLP1 release stimulators, primary, NCI-H716, NPC library (AID 1117341;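 active = compound raises GLP1 secretion from the human gut endocrine cells, with no numeric limit stated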; also: reference of the scale not given here). The note with it: NCI-H716 cells, at 10 µM, stronger effect = higher value.
Experiment [6] can be described thus: HCT116 colon cancer cell growth inhibition, primary screen, CellTiter-Glo luminescence, NPC library (AID 1117342;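 active = compounds that lower survival of HCT116 colon cancer cells in the luminescence readout, no numeric limit stated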). The note with it: at 20 µM (top of the series).
Experiment [7] is described as follows: reduced SW480 viability measured with CellTiter-Glo, NPC library, primary (AID 1117343;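 active = compounds that lower viability of the colon cancer cells in the luminescence readout, with no numeric limit stated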). The note with it: CellTiter-Glo luminescence; at 20 µM (top of the series).
Experiment [8] in a line: NPC library primary testing for decreased DLD-1 cell viability via CellTiter-Glo (AID 1117346;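 active = compounds that lower survival of DLD-1 colon cancer cells in the luminescence readout, no cutoff given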). The note with it: DLD-1 viability, CellTiter-Glo luminescence; at 20 µM (top of the series).

Activity calls are given as the source filed them. Rule as the data show it, unless noted: active = nuclear beta-catenin stimulation mostly above about 4.2% (no sharp cut-off); inactive = mostly below about 10%.

For `O=C(O)CCCCCCNC1c2ccccc2CCc2ccccc21`, the nuclear beta-catenin stimulation in experiment [1] (at 10 µM) was -0.3% (inactive); in experiment [1] (stimulation, at 2 µM), -1.4%. For the same compound, in experiment [2], the insulin secretion stimulation is -0.2% (inactive). The viability decrease in experiment [3] is -7.3% (inactive). Further, in experiment [4], the tube area decrease is -4.7% (inactive). The GLP1 secretion stimulation in experiment [5] is 0.3% (inactive). Further, the inhibition of viability in experiment [6] is -9.4% (inactive). The viability decrease (inhibition) is 13.9% (inactive) in experiment [7] and -13.1% (inactive) in experiment [8].

Turning to `NCCS[As](SCCN)c1ccc(Nc2nc(N)nc(N)n2)cc1`, the nuclear beta-catenin stimulation is -1.4% (inactive) in experiment [1] (at 10 µM) and -0.4% in experiment [1] (stimulation, at 2 µM). Moreover, in experiment [2], the insulin secretion stimulation is 0.6% (inactive). Besides, in experiment [3], the viability decrease is -8.2% (inactive). Moreover, the tube area decrease in experiment [4] is 21.9% (inactive). In experiment [5], the GLP1 secretion stimulation was -3.3% (inactive). Besides, the inhibition of viability in experiment [6] was 0.1% (inactive). Moreover, the viability decrease (inhibition) was -3.2% (inactive) in experiment [7] and -34.2% (inactive) in experiment [8].

Consider `CC(=O)C1CCOC1=O` (centres undefined), for which the nuclear beta-catenin stimulation in experiment [1] (at 10 µM) was -0.1% (inactive); in experiment [1] (stimulation, at 2 µM) it was 1.2%. In addition, the insulin secretion stimulation in experiment [2] was 3.7% (inactive). Moreover, the viability decrease in experiment [3] is 13.5% (inactive). Further, in experiment [4], the tube area decrease was -5% (inactive). In experiment [5], the GLP1 secretion stimulation was 2.7% (inactive). The inhibition of viability in experiment [6] was 16.7% (inactive). The viability decrease (inhibition) in experiment [7] is 1.5% (inactive); in experiment [8] it was 1.4% (inactive).

Turning to `CN1C(=O)NC(=O)C(C)(C2=CCCCC2)C1=O` (centres undefined), the nuclear beta-catenin stimulation in experiment [1] (at 10 µM) is 1.5% (inactive); in experiment [1] (stimulation, at 2 µM), 0.7%. The insulin secretion stimulation in experiment [2] is -0.5% (inactive). In experiment [3], the viability decrease is -11.4% (inactive). Moreover, the tube area decrease in experiment [4] is 0.1% (inactive). Also, the GLP1 secretion stimulation in experiment [5] was 0.1% (inactive). The inhibition of viability in experiment [6] is -2.4% (inactive). Besides, the viability decrease (inhibition) in experiment [7] was 18.4% (inactive); in experiment [8] it was -1.75% (inactive).

For the compound `CCN(Cc1ccc(Cl)nc1)/C(=C/[N+](=O)[O-])NC`, the nuclear beta-catenin stimulation is -0.1% (inactive) in experiment [1] (at 10 µM) and 1.1% in experiment [1] (stimulation, at 2 µM). Also, in experiment [2], the insulin secretion stimulation is 3.5% (inactive). Moreover, the viability decrease in experiment [3] is 3.9% (inactive). The tube area decrease in experiment [4] was -21.3% (inactive). Besides, the GLP1 secretion stimulation in experiment [5] was -4.7% (inactive). The inhibition of viability in experiment [6] was -3.27% (inactive). Moreover, the viability decrease (inhibition) in experiment [7] was 13.3% (inactive); in experiment [8] it was 4.5% (inactive).

Take `O=C1c2ccccc2C(=O)C1C(=O)C(c1ccccc1)c1ccccc1`: the nuclear beta-catenin stimulation in experiment [1] (at 10 µM) was 0.3% (inactive); in experiment [1] (stimulation, at 2 µM), -0.1%. Besides, in experiment [2], the insulin secretion stimulation is -2.2% (inactive). Further, in experiment [3], the viability decrease was 91.3% (active). For the same compound, in experiment [4], the tube area decrease is 78.8% (active). Besides, the GLP1 secretion stimulation in experiment [5] is -5% (inactive). For the same compound, in experiment [6], the inhibition of viability was 44.8% (inactive). Also, the results for the viability decrease (inhibition) in experiment [7] and in experiment [8] were 120% (active) and 99.3% (active), respectively.

Turning to `O=C1OC(c2ccc(O)c(S(=O)(=O)O)c2)(c2ccc(O)c(S(=O)(=O)O)c2)c2c(Br)c(Br)c(Br)c(Br)c21`, the nuclear beta-catenin stimulation was 3.3% (inactive) in experiment [1] (at 10 µM) and 4.7% in experiment [1] (stimulation, at 2 µM). Besides, the insulin secretion stimulation in experiment [2] is 0.75% (inactive). Also, in experiment [3], the viability decrease is 22.6% (inactive). In experiment [4], the tube area decrease was -6.3% (inactive). Moreover, in experiment [5], the GLP1 secretion stimulation is 6.8% (inactive). Besides, in experiment [6], the inhibition of viability was -59% (inactive). For the same compound, the viability decrease (inhibition) in experiment [7] is 84.5% (active); in experiment [8] it was -56.3% (inactive).

Consider `C[C@]12C=CC(=O)C=C1CC[C@@H]1[C@@H]2CC[C@@]2(C)[C@H]1CC[C@]2(C)O`, for which the nuclear beta-catenin stimulation in experiment [1] (at 10 µM) is 6.6% (inactive); in experiment [1] (stimulation, at 2 µM), 2.4%. Besides, the insulin secretion stimulation in experiment [2] is 1.5% (inactive). Further, in experiment [3], the viability decrease was 38.6% (inactive). In experiment [4], the tube area decrease is 31.2% (inactive). Also, the GLP1 secretion stimulation in experiment [5] is 4% (inactive). In addition, the inhibition of viability in experiment [6] was 29.9% (inactive). The viability decrease (inhibition) in experiment [7] was 75.7% (active); in experiment [8], 17.9% (inactive).

For the compound `Oc1ccc2[nH]cc(CCCCN3CC=C(c4ccccc4)CC3)c2c1`, the nuclear beta-catenin stimulation in experiment [1] (at 10 µM) was 12.1% (inactive); in experiment [1] (stimulation, at 2 µM) it was 4%. Besides, the insulin secretion stimulation in experiment [2] was 1.8% (inactive). Besides, the viability decrease in experiment [3] is 81.3% (active). For the same compound, in experiment [4], the tube area decrease is 76.6% (active). Also, in experiment [5], the GLP1 secretion stimulation was 5.1% (inactive). The inhibition of viability in experiment [6] was 85% (active). The viability decrease (inhibition) in experiment [7] was 102% (active); in experiment [8], 81.4% (active).

In the case of `CCS(=O)(=O)C(C)(C)S(=O)(=O)CC`, the nuclear beta-catenin stimulation in experiment [1] (at 10 µM) is -0.7% (inactive); in experiment [1] (stimulation, at 2 µM) it was 1.4%. Moreover, the insulin secretion stimulation in experiment [2] is -0.1% (inactive). Besides, the viability decrease in experiment [3] was 2.1% (inactive). Moreover, in experiment [4], the tube area decrease was -6.6% (inactive). Moreover, in experiment [5], the GLP1 secretion stimulation was -1.4% (inactive). Moreover, the inhibition of viability in experiment [6] is -17.9% (inactive). In addition, the viability decrease (inhibition) in experiment [7] was -3.1% (inactive); in experiment [8] it was -0.85% (inactive).

In the case of `CCCOC(=O)c1cncn1C(C)c1ccccc1` (centres undefined), the nuclear beta-catenin stimulation is 3.6% (inactive) in experiment [1] (at 10 µM) and 0.7% in experiment [1] (stimulation, at 2 µM). The insulin secretion stimulation in experiment [2] was 4.8% (inactive). In experiment [3], the viability decrease was -12.2% (inactive). The tube area decrease in experiment [4] is -7.5% (inactive). For the same compound, in experiment [5], the GLP1 secretion stimulation was 1.9% (inactive). Further, in experiment [6], the inhibition of viability is 11% (inactive). Further, the viability decrease (inhibition) in experiment [7] is -24.3% (inactive); in experiment [8], 18.7% (inactive).

On to `S=C(SSC(=S)N1CCCCC1)N1CCCCC1`, for which the nuclear beta-catenin stimulation in experiment [1] (at 10 µM) is 1.8% (inactive); in experiment [1] (stimulation, at 2 µM), 0.4%. In addition, the insulin secretion stimulation in experiment [2] is -2.6% (inactive). Also, in experiment [3], the viability decrease was -2.9% (inactive). Also, the tube area decrease in experiment [4] is 8.9% (inactive). Also, the GLP1 secretion stimulation in experiment [5] was -2.3% (inactive). Also, the inhibition of viability in experiment [6] is -14.8% (inactive). The viability decrease (inhibition) in experiment [7] was 13.2% (inactive); in experiment [8], -3.5% (inactive).

Consider `O=c1[nH]c2cc(Cl)ccc2n1C1CCNCC1`, for which the nuclear beta-catenin stimulation in experiment [1] (at 10 µM) is 9.1% (inactive); in experiment [1] (stimulation, at 2 µM) it was 19.6%. Also, the insulin secretion stimulation in experiment [2] was 3.8% (inactive). For the same compound, the viability decrease in experiment [3] was 1.8% (inactive). For the same compound, the tube area decrease in experiment [4] was -3.4% (inactive). In experiment [5], the GLP1 secretion stimulation is 10.2% (inactive). Moreover, the inhibition of viability in experiment [6] was 29.9% (inactive). For the same compound, the viability decrease (inhibition) is 10.3% (inactive) in experiment [7] and 12.5% (inactive) in experiment [8].

On to `C#CCOC(C(=O)OCCN(C)C)(c1ccccc1)c1ccccc1`, for which the nuclear beta-catenin stimulation in experiment [1] (at 10 µM) was 2.7% (inactive); in experiment [1] (stimulation, at 2 µM) it was 0.9%. For the same compound, the insulin secretion stimulation in experiment [2] was 28.7% (active). For the same compound, the viability decrease in experiment [3] was -8.15% (inactive). The tube area decrease in experiment [4] was 36.7% (inactive). Also, the GLP1 secretion stimulation in experiment [5] was 5.3% (inactive). The inhibition of viability in experiment [6] was -6.2% (inactive). Besides, the results for the viability decrease (inhibition) in experiment [7] and in experiment [8] were 17.1% (inactive) and -1.8% (inactive), respectively.

With `N[C@@H](Cc1ccc(Oc2cc(I)c(O)c(I)c2)c(I)c1)C(=O)O`, the nuclear beta-catenin stimulation in experiment [1] (at 10 µM) is 0.6% (inactive); in experiment [1] (stimulation, at 2 µM) it was -0.5%. The insulin secretion stimulation in experiment [2] was 2.2% (inactive). For the same compound, in experiment [3], the viability decrease was 48.2% (inactive). Also, in experiment [4], the tube area decrease was 34.7% (inactive). The GLP1 secretion stimulation in experiment [5] is -3.9% (inactive). Also, the inhibition of viability in experiment [6] was 39.6% (inactive). The viability decrease (inhibition) is 36.1% (inactive) in experiment [7] and -13.1% (inactive) in experiment [8].

`CNC(=O)Oc1cccc2ccccc12`: the nuclear beta-catenin stimulation in experiment [1] (at 10 µM) is 7.6% (inactive); in experiment [1] (stimulation, at 2 µM), 0.4%. Besides, the insulin secretion stimulation in experiment [2] was 1.3% (inactive). For the same compound, in experiment [3], the viability decrease is 0.5% (inactive). Moreover, the tube area decrease in experiment [4] is 41.9% (active). Besides, the GLP1 secretion stimulation in experiment [5] was -5.4% (inactive). In experiment [6], the inhibition of viability was 5% (inactive). The viability decrease (inhibition) in experiment [7] was 114% (active); in experiment [8], 16.3% (inactive).
